One test concerns the target Albumin (Bos taurus) (UniProt P02769). Put plainly: bovine serum albumin binders on microarray, profiling panel, artefact control for SMM control protein annotation, biochemical, small-molecule microarray, Alexa647 label, 635/667 nm fluorescence (AID 1118).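 Also: score merges 667 nm emission intensity and signal-to-noise per printed compound spot.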 The conditions noted are these: BSA-A647 binding, fluorescence 635 nm, higher = more signal.
Test [1] in a line: small-molecule microarray binders of probe aXIP, primary screen, biochemical, NeuroSMM set, 635/667 nm fluorescence (AID 1119).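 Also: probe is the protein aXip251-270 applied at 1 µg/mL to compound-printed slides; binding of probe to printed compounds measured as 667 nm fluorescence plus signal to noise.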 The conditions noted are these: higher = more signal, called active from +8 up or from −8 down.
Test [2] is described as follows: small-molecule binders of probe aNOTCH3, primary screen, biochemical, small-molecule microarray, 635/667 nm fluorescence (AID 1120).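 Also: probe is a biotin-tagged antibody raised against NOTCH3 rather than NOTCH3 protein; score merges spot fluorescence near 667 nm with spot signal to noise.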 Conditions: higher = more signal.
A short description of test [3]: small-molecule binders of probe aNOTCH2, primary screen, biochemical, small-molecule microarray, 635/667 nm fluorescence (AID 1121).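 Also: score merges feature fluorescence read at 667 nm with its signal to noise.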 The conditions noted are these: higher = more signal.
Test [4] concerns the target Carbonic anhydrase 2 (Homo sapiens) (UniProt P00918). In words: CAII small-molecule binders, profiling panel, biochemical, small-molecule microarray, Alexa647-labelled CAII (AID 1122). Conditions: CAII-A647 binding fluorescence, higher = more signal.
Test [5] can be described thus: COS7 lysate on small-molecule microarray, probe aHis, 635 nm (AID 1123).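 Also: z-score combines 667nm fluorescence intensity with signal-to-noise per printed compound spot.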 The conditions noted are these: COS7 cell lysate, fluorescence, higher = more signal.
Test [6] can be described thus: compound binding in COS7 lysate, probe aLAP1, primary screen, cell lysate, small-molecule microarray (AID 1124).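 Also: lysate comes from COS7 cells expressing LAP1 and is applied at 0.3 µg/mL; score merges spot fluorescence near 667 nm with signal-to-noise over triplicate slides.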 Conditions: probe aLAP1, fluorescence, higher = more signal.
A further test deals with Sam68 (KHDRBS1). Put plainly: Sam68 small-molecule binders, primary screen, biochemical, small-molecule microarray, 635 nm fluorescence (AID 1125).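 Also: score merges 667 nm channel intensity with signal to noise over triplicate slides.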 The conditions noted are these: small-molecule microarray binding, higher = more signal.
Test [7] relates to Chordin-like protein 2 (CHRDL2). In words: CHRDL2 small-molecule binders, primary screen, biochemical, small-molecule microarray, 635 nm fluorescence (AID 1126).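 Also: printed compound slides probed with Chrdl2 protein at 4 µg/mL for 1 h at 4 C; score merges 667 nm emission intensity with signal to noise over three replicate slides.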 Conditions: small-molecule microarray binding, fluorescence 635 nm; higher = more signal.
In test [8] the target is Concanavalin-A (Canavalia ensiformis) (UniProt P02866). In words: ConA small-molecule binders, primary screen, artefact control for SMM control protein annotation, biochemical, small-molecule microarray, Alexa647 label, 635 nm (AID 1127).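 Also: z combines 667 nm emission intensity with signal-to-noise across three replicate slides.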 The conditions noted are these: ConA-A647 binding fluorescence, higher = more signal.
Concanavalin-A (Canavalia ensiformis), sequence (P02866 whole entry, looked up): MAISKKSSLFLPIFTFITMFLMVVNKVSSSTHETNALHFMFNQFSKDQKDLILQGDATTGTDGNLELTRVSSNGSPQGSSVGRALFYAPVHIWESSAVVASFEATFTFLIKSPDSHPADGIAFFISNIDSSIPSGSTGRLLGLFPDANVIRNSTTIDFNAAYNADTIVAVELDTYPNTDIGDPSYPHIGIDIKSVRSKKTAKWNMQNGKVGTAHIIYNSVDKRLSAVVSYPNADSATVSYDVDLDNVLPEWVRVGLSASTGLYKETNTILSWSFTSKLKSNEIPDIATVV
Test [9] in a line: anti-His antibody binders, primary screen, artefact control for SMM control protein annotation, biochemical, small-molecule microarray, 635 nm fluorescence (AID 1128).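 Also: score merges feature fluorescence with signal-to-noise for each printed compound spot.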 The conditions noted are these: anti-His Alexa647 antibody binding, higher = more signal.
The test system of test [10] is Human papillomavirus type 1a E7 protein (residues 1-88). In words: HPV1a E7 small-molecule binders, primary screen, biochemical, small-molecule microarray, residues 1-88, 635 nm (AID 1129). The conditions noted are these: small-molecule microarray binding, fluorescence 635 nm; higher = more signal.
Test [11] concerns the target Focal adhesion kinase 1 (Homo sapiens) (UniProt Q05397). In words: small-molecule microarray binders of FAK, primary screen, biochemical, 635/667 nm fluorescence, BSA, DTT (AID 1130).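 Also: composite of spot emission at 667 nm and signal to noise over triplicate slides.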 The conditions noted are these: PTK2 binding, 635 nm fluorescence, higher = more signal.
Test [12] has as its system Fibrinogen (Alexa647-labelled). In words: fibrinogen binders on compound microarrays, profiling panel, artefact control for SMM control-protein annotation, biochemical, small-molecule microarray, 635/667 nm fluorescence (AID 1131).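 Also: z-score merges 667 nm fluorescence with per-spot signal-to-noise over triplicate slides.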 The conditions noted are these: fibrinogen-A647 binding fluorescence, higher = more signal.
The target in test [13] is Follistatin (Homo sapiens) (UniProt P19883). Put plainly: follistatin binders on small-molecule microarrays, primary screen, biochemical, small-molecule microarray, 635/667 nm fluorescence (AID 1132). Conditions: FST binding, 635 nm fluorescence, higher = more signal.
Follistatin (Homo sapiens), sequence (P19883 whole entry, looked up): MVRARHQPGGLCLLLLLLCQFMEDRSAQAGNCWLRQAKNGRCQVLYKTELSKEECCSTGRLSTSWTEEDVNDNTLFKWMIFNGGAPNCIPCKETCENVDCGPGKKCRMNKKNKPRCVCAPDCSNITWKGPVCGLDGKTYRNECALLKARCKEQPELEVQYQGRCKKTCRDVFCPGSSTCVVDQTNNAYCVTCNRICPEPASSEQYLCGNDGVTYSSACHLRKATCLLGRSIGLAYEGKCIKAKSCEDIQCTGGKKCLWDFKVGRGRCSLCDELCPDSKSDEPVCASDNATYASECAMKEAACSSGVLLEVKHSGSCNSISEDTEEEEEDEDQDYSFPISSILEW
Test [14] deals with Fibroblast growth factor 2 (Homo sapiens) (UniProt P09038). In words: FGF2 binders on small-molecule microarrays, primary screen, biochemical, small-molecule microarray, 635/667 nm fluorescence (AID 1133). Conditions: small-molecule microarray binding, FGF2, fluorescence 635/667; higher = more signal.
Fibroblast growth factor 2 (Homo sapiens), sequence (P09038 whole entry, looked up): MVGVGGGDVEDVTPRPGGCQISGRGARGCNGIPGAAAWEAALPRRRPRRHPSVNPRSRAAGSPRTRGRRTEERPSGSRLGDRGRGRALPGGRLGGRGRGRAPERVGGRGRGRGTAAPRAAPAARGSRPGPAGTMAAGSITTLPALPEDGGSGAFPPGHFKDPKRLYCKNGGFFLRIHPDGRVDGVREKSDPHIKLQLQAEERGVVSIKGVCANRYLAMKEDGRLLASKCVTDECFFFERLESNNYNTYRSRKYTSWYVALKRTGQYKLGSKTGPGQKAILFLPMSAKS
The nature of test [15]: mitochondrial membrane potential change in A549 cells, profiling panel, cell-based, JC-1 fluorescence, basal, 24 h, 100 nL (AID 1138).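 Also: A549 lung adenocarcinoma cells under basal conditions with no added stimulus; test concentration not given here.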 The conditions noted are these: higher = more signal.
The next test deals with Lefty1. Put plainly: Lefty1 binders on small-molecule microarrays, primary screen, biochemical, small-molecule microarray, 635/667 nm fluorescence (AID 1139). The conditions noted are these: small-molecule microarray binding, fluorescence 635/667; higher = more signal.
For test [16], the system named is wheat germ agglutinin (Triticum aestivum), Alexa647-labelled. In words: wheat germ agglutinin binders on compound microarrays, profiling panel, artefact control for SMM control-protein annotation, biochemical, small-molecule microarray, 635/667 nm fluorescence (AID 1140).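 Also: score merges 667 nm feature emission with signal to noise over triplicate slides.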 The conditions noted are these: WGA-A647 binding, 635 nm fluorescence, higher = more signal.
Test [17] has as its target Luciferin 4-monooxygenase (Photinus pyralis) (UniProt P08659). In words: firefly luciferase enzyme inhibitors, primary screen, biochemical, luminescence, purified enzyme, 2006 set (AID 1141).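 Also: cell-free assay with purified firefly luciferase at 100 ng per well in PBS; test concentration not given here.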 Conditions: SteadyGlo luminescence, 30 min, higher = more signal, called active from +8 up or from −8 down.

The source made the active and inactive calls.

Focal adhesion kinase 1 (Homo sapiens), sequence (Q05397 whole entry, looked up): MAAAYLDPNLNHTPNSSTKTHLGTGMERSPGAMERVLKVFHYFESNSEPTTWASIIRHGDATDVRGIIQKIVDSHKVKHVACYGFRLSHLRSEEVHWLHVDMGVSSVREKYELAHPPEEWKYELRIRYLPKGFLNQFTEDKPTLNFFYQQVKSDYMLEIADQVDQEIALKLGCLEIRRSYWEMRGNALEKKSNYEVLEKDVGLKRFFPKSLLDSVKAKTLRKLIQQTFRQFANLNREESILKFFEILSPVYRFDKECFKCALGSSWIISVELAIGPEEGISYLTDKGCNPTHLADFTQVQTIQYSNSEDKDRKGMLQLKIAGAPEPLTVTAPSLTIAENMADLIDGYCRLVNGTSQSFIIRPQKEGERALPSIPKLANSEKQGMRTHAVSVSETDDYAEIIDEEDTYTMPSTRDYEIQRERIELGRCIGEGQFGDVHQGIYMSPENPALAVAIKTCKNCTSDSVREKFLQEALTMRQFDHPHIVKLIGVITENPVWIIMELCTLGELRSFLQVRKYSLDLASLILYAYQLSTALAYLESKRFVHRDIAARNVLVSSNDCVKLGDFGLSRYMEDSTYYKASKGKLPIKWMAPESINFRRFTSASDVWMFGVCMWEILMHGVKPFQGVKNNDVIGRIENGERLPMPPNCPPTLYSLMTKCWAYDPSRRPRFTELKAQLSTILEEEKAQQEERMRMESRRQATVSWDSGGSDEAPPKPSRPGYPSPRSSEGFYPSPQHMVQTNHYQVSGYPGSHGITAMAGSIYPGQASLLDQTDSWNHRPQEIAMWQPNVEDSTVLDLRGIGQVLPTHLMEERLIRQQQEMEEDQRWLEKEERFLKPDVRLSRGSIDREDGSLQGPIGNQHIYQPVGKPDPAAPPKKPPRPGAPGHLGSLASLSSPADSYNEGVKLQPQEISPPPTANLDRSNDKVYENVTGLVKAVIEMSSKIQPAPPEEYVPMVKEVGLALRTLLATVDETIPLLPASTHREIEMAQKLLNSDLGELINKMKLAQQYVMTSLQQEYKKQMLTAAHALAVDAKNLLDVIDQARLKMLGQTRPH
Luciferin 4-monooxygenase (Photinus pyralis), sequence (P08659 whole entry, looked up): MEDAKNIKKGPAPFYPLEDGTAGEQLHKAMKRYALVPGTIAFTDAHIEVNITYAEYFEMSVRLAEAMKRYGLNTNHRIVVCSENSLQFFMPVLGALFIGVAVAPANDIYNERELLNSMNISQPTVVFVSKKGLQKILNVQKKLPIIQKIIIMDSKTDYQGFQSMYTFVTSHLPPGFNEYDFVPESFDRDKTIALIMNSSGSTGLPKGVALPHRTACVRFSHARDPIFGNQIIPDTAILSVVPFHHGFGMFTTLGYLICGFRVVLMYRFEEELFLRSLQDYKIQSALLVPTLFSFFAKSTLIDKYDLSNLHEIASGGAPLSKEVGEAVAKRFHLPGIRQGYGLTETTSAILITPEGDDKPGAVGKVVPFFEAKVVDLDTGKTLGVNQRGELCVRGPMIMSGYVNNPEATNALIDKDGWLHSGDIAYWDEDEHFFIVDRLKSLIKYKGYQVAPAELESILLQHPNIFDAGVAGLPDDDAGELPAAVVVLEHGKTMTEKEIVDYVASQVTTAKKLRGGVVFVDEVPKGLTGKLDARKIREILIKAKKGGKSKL
Albumin (Bos taurus), sequence (P02769 whole entry, looked up): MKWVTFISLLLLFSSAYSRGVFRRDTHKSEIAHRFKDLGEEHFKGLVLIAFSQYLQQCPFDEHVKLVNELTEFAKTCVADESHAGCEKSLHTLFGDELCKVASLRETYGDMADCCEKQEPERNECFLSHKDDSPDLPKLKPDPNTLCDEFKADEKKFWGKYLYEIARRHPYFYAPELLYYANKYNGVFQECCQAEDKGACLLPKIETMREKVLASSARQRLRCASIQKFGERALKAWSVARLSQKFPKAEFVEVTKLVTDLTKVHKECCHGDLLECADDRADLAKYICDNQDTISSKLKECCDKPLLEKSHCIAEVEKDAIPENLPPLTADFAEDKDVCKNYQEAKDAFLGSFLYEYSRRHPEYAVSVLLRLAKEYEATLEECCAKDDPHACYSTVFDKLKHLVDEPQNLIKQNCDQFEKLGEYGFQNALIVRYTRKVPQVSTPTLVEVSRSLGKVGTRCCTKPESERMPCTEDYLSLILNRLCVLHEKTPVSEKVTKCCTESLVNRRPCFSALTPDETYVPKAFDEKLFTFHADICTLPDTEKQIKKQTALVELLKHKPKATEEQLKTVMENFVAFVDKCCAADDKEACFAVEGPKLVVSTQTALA

As for `Cc1ccc(N2C(=O)c3ccccc3[C@@H](C(=O)NCCCN(C)C)[C@@H]2c2ccc(CO)cc2)nc1`, the composite z-score is -0.0424 with Albumin (Bos taurus); -0.416 in test [2]; -0.244 in [3]; -0.0786 in test [4]; -0.515 in [5]; -0.225 in [6]. Besides, the composite z-score with Sam68 (KHDRBS1) was -0.292; in test [7] it was -0.283; in test [8], 0.375; in [9] it was 2.06; in test [10], 0.232; in [11] it was -0.736. Moreover, the composite z-score in test [12] was 0.442; in test [13], 0.115; in test [14] it was -0.189; in the test on Lefty1, -0.978; in test [16], -0.0618. Further, in [1], the composite Z-score was 0.403 (inactive). For the same compound, the results for the z-score in test [15] and in [17] were -0.0107 and 0.775 (inactive), respectively.
In the case of `CC(C)c1ccc(NN2C(C(O)c3ccc(F)cc3)C=CC3C(=O)N(c4ccccc4)C(=O)C32)cc1` (stereo not given), the composite z-score in the test with Albumin (Bos taurus) came out at 0.839; in [2], 0.378; in test [3], 0.0147; in test [4] it was 0.378; in [5] it was 2.79; in test [6], 0.846. Also, the composite z-score with Sam68 (KHDRBS1) was 1.31; in [7] it was -0.0773; in test [8], 1.1; in test [9], 0.651; in [10], 1.24; in [11] it was 0.515. The composite z-score is 0.989 in [12]; 1.16 in [13]; -0.15 in test [14]; 0.138 in the test with Lefty1; 0.886 in test [16]. Further, the composite Z-score in test [1] was 0.131 (inactive). Besides, the z-score in [15] was -0.559; in [17], -2.01 (inactive).
On to `[N-]=[N+]=NCc1ccccc1C[C@@]1(C(N)=O)N=C(c2ccc(OCCCO)cc2)O[C@@H]1c1ccccc1`, for which the composite z-score in the test with Albumin (Bos taurus) was 1.09; in test [2] it was 0.0762; in [3], 0.0341; in test [4], 0.693; in test [5] it was 2.83; in [6] it was 0.368. Also, the composite z-score was 1.3 with Sam68 (KHDRBS1); -1.38 in test [7]; 0.341 in test [8]; 2.4 in [9]; 1.03 in test [10]; 0.572 in [11]. For the same compound, the composite z-score in [12] was 0.67; in test [13], 0.367; in test [14], -0.457; with Lefty1, -0.642; in [16], 1.3. In addition, in test [1], the composite Z-score was 0.294 (inactive). Besides, the z-score in test [15] was 0.078; in test [17], -0.857 (inactive).
Regarding `Cc1cc(C)c(C(O)C2C=CC3C(=O)N(c4ccccc4)C(=O)C3N2Nc2ccccc2F)c(C)c1` (stereo not given), the composite z-score with Albumin (Bos taurus) worked out at 0.553; in test [2], 0.0602; in [3], 0.0278; in test [4], 0.365; in test [5], 1.08; in test [6] it was 0.725. Further, the composite z-score was -0.186 with Sam68 (KHDRBS1); 0.0036 in [7]; 0.511 in [8]; 1.29 in test [9]; -0.103 in test [10]; 0.39 in test [11]. Moreover, the composite z-score in test [12] was 0.859; in test [13] it was 0.0286; in [14] it was -0.435; with Lefty1, -0.589; in [16], 0.403. Besides, the composite Z-score in test [1] is 0.224 (inactive). The z-score in test [15] is -0.909; in [17], -0.746 (inactive).
As for `O=C1C2C=CC(C(O)c3ccco3)N(Nc3ccccc3F)C2C(=O)N1c1ccccc1` (stereo not given), the composite z-score with Albumin (Bos taurus) was 0.963; in [2], 0.101; in test [3], -0.104; in test [4], -0.0101; in test [5] it was 1.85; in test [6] it was 0.433. Further, the composite z-score in the test with Sam68 (KHDRBS1) was 0.309; in [7], -0.238; in test [8] it was 0.403; in [9] it was 0.0678; in test [10] it was 0.512; in test [11] it was 0.705. Besides, the composite z-score is 0.791 in test [12]; 0.235 in test [13]; -0.327 in [14]; -0.531 in the test on Lefty1; 0.826 in test [16]. For the same compound, in test [1], the composite Z-score is 1.49 (inactive). Moreover, the values for the z-score in test [15] and in [17] were -0.537 and -0.0425 (inactive), respectively.

The values above are taken from PubChem BioAssay.
